Activity calls are given as the source filed them.
Key:
[1] = compound effects on lung adenocarcinoma cell viability – A549, calcein-AM fluorescence, 48 h, basal, profiling panel (AID 1162); conditions: higher = more signal
[2] = compound effects on differentiated 3T3-L1 adipocyte viability – cell-based, 3T3-L1 adipocytes, calcein-AM fluorescence, 48 h, basal, profiling panel (AID 1163); conditions: 3T3-L1 adipocytes viability, higher = more signal
[3] = compound effects on hepatocellular carcinoma cell viability – HepG2, calcein-AM fluorescence, 48 h, basal, profiling panel (AID 1164); conditions: higher = more signal
[4] = compound effects on multiple myeloma cell viability – MM1S, calcein-AM fluorescence, 48 h, basal, profiling panel (AID 1165); conditions: higher = more signal
[5] = calcein-AM signal in unstimulated myeloma cells – cell-based, calcein-AM fluorescence, 48 h, PK04 Diversity Set, profiling panel (AID 1166); conditions: RPMI8226 myeloma viability, higher = more signal;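 note: cells grown under basal conditions without added stimulus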
[6] = JC-1 mitochondrial signal, unstimulated HepG2 cells – cell-based, JC-1 fluorescence, 24 h, 100 nL compound, profiling panel (AID 1167); conditions: HepG2 mitochondrial potential, higher = more signal
[7] = JC-1 mitochondrial signal, unstimulated adipocytes – cell-based, JC-1 fluorescence, 3T3-L1 adipocytes, 24 h, 100 nL compound, profiling panel (AID 1168); conditions: JC-1 mitochondrial fluorescence, higher = more signal, called active from +8 up or from −8 down
[8] = JC-1 mitochondrial signal, unstimulated myeloma cells – cell-based, JC-1 fluorescence, RPMI8226, 24 h, 100 nL compound, profiling panel (AID 1169); conditions: JC-1 mitochondrial potential fluorescence, higher = more signal
[9] = JC-1 mitochondrial signal, unstimulated MM1S myeloma – cell-based, JC-1 fluorescence, 24 h, 100 nL compound, profiling panel (AID 1170); conditions: MM1S mitochondrial potential, higher = more signal
[10] = resazurin metabolic signal in A549 cells – cell-based, resazurin fluorescence, 24 h, PK04 Diversity Set, profiling panel (AID 1171); conditions: A549 viability, higher = more signal, called active from +8 up or from −8 down
Note: test concentration not given here.

| Structure (SMILES) | z-score [1] | z-score [2] | z-score [3] | z-score [4] | z-score [5] | z-score [6] | z-score [7] | z-score [8] | z-score [9] | z-score [10] |
| --- | --- | --- | --- | --- | --- | --- | --- | --- | --- | --- |
| CC=CC(O)C1C=CC2C(=O)N(C)C(=O)C2N1N1CCCCC1 (stereo not given) | -0.0516 | -2.06 | -0.843 | -0.714 | -0.922 | -1.52 | -1.36 (inactive) | -0.615 | -0.00172 | -0.232 (inactive) |
| C=CC[C@@H](OC(=O)Nc1ccc(OC)cc1)c1ccc(OCCO)cc1 | -0.176 | 0.048 | 0.587 | -1.2 | -2.53 | -1.92 | -0.451 (inactive) | -0.052 | 0.19 | 0.213 (inactive) |
| CCOC(=O)[C@@H]1[C@@H]2C(=O)N(CC)C(=O)[C@@H]2C[C@@H]1Sc1ccccc1 | -0.992 | -1.04 | -0.971 | -0.223 | -0.0967 | -0.644 | 0.186 (inactive) | -0.28 | -1.29 | 1.06 (inactive) |
| CC1CC/C=C\[C@H]2OC34C=CCN(C(C)C)C(=O)[C@H]3N(CCCCCO)C(=O)[C@@H]4C2C(=O)O1 (stereo not given in full) | 1.85 | 0.601 | 0.29 | 1.84 | -1.4 | 0.583 | 0.633 (inactive) | -0.137 | 1.9 | 0.98 (inactive) |
| NC(=O)NCC#Cc1ccc2c(c1)[C@]1(C(=O)N2)[C@H](C(=O)Nc2nc3ccccc3s2)[C@H]2C(=O)O[C@H](c3ccccc3)[C@H](c3ccccc3)N2[C@@H]1c1ccc(O)cc1 | 0.234 | 1.28 | 0.28 | -0.614 | 0.76 | -3.35 | 0.588 (inactive) | -0.937 | -1.9 | 1.78 (inactive) |
| COCCOC(=O)N1C(=O)[C@@]2(c3cc(C#CC4=CCCCC4)ccc31)[C@H](c1ccccc1OCCO)N1[C@H](c3ccccc3)[C@H](c3ccccc3)OC(=O)[C@H]1[C@@H]2C(=O)N1CCc2cc(OC)c(OC)cc2C1 | 0.697 | 0.186 | 1.34 | 0.235 | -2.05 | 0.767 | 3.23 (inactive) | -1.06 | -1.32 | -0.926 (inactive) |
| O=C1O[C@@H](c2ccccc2)[C@@H](c2ccccc2)N2[C@@H](c3ccccc3OCCO)[C@]3(C(=O)Nc4ccc(C#CCCO)cc43)[C@@H](C(=O)Nc3nc4ccccc4s3)[C@H]12 | 1.02 | 0.0714 | 0.702 | -0.264 | -1.55 | -2.29 | 0.856 (inactive) | -1.13 | -1.33 | 0.2 (inactive) |
| C=CCC(OC(C)=O)[C@@H]1[C@@H](N(Cc2ccc(-c3ccccc3)cc2)C(=O)c2cccc3ccccc23)c2cc(OCCCO)ccc2N1C(=O)Cc1ccc2ccccc2c1 (stereo not given in full) | -0.0841 | -0.38 | -0.0632 | -0.211 | -0.183 | 1.47 | -1.43 (inactive) | 1.22 | 0.313 | 0.74 (inactive) |
| [N-]=[N+]=Nc1ccccc1[C@H]1OC(c2ccc(OCCCO)cc2)=N[C@@]1(CCS(=O)(=O)c1ccccc1)C(=O)N1CCCCC1 | -0.851 | 1.5 | -0.641 | -1.56 | -2.7 | 0.43 | -0.903 (inactive) | -0.877 | -0.801 | -1.01 (inactive) |
| COCC(=C=CC[C@H](O)c1cccc(OCCO)c1)C[C@H](O)c1ccccn1 | 1.39 | 0.101 | 1.25 | 0.0467 | 0.461 | 0.843 | 1.49 (inactive) | 0.237 | -0.664 | 1.22 (inactive) |
| Cc1ccc(S[C@]2(C(=O)NC(C)C)CC(=O)N(C3Cc4ccccc4C3)[C@@H]2c2ccc(CO)cc2I)cc1 | 0.6 | -0.345 | 0.425 | -1.7 | -1.29 | 0.221 | -0.277 (inactive) | -0.697 | -2.19 | -0.526 (inactive) |
| [N-]=[N+]=NCc1ccccc1C[C@@]1(C(=O)N2CCCCC2)N=C(c2ccc(OCCCO)cc2)O[C@@H]1c1ccccc1N=[N+]=[N-] | -0.0222 | 1.03 | 0.471 | -3.11 | -3.21 | 0.821 | 0.636 (inactive) | -1.25 | -1.14 | 0.0861 (inactive) |
| COc1ccc([Si](C)(C)[C@H]2[C@H](CC(=O)N3Cc4ccccc4C[C@H]3CO)O[C@@]3(C(=O)N(Cc4cccc(N5CCCCC5=O)c4)c4ccccc43)[C@@H]2C)cc1 | -0.463 | 0.785 | -0.229 | -1.87 | -3.08 | -0.189 | -0.198 (inactive) | -1.07 | -1.46 | -0.646 (inactive) |
| C=CCN1C(=O)[C@@]2(CCC(=O)OC(C)(C)C)N=C(c3ccc(OCCCO)cc3)O[C@H]2c2ccccc21 | -1.22 | 0.28 | -2.35 | -3.59 | -3.97 | -1.62 | 2.8 (inactive) | -1.19 | -2.57 | -1.66 (inactive) |
| CC(C)(C)OC(=O)CC[C@@]1(C(=O)O)N=C(c2ccc(OCCCO)cc2)O[C@@H]1c1ccccc1CN=[N+]=[N-] | 0.824 | -0.0107 | 0.0885 | 0.131 | 0.813 | -0.0553 | -0.913 (inactive) | -0.411 | -0.579 | 10.4 (active) |
| O=C1O[C@@H](c2ccccc2)[C@@H](c2ccccc2)N2[C@@H](c3ccc(O)cc3)[C@]3(C(=O)Nc4ccc(C#CCCO)cc43)[C@@H](C(=O)Nc3nc4ccccc4s3)[C@H]12 | 1.06 | 0.225 | 0.609 | -2.66 | -2.65 | -3.79 | -1.3 (inactive) | -0.503 | -1.03 | 0.621 (inactive) |
| C=CCNC(=O)[C@H]1[C@@H]2C(=O)O[C@@H](c3ccccc3)[C@@H](c3ccccc3)N2[C@@H](c2ccccc2OCCO)[C@]12C(=O)N(C(=O)OCCOC)c1ccc(C#CC3=CCCCC3)cc12 | -1.51 | 0.963 | -0.882 | -3.35 | -3.88 | 0.215 | 1.06 (inactive) | -0.924 | -1.49 | -1.02 (inactive) |
| C=C[C@@H](COC(C)=O)NS(=O)(=O)c1ccc(Br)cc1 | 0.0976 | -0.342 | 1.04 | -2.08 | -1.74 | -0.742 | -0.195 (inactive) | -0.0875 | -0.259 | -1.82 (inactive) |
| CC(C)C[C@@H]1NC(=O)[C@H]2C[C@@H](C(=O)NCCCCCC[N+](C)(C)C)[C@@H](c3cccc(OCCO)c3)N2C1=O | -0.53 | 0.282 | 0.0659 | -0.804 | -0.0361 | -0.474 | 0.0908 (inactive) | -0.271 | -0.34 | 1.24 (inactive) |
| O=C1O[C@@H](c2ccccc2)[C@@H](c2ccccc2)N2[C@@H](c3ccc(O)cc3)[C@]3(C(=O)Nc4ccc(C#CCCO)cc43)[C@@H](C(=O)NC[C@H](O)c3ccccc3)[C@H]12 | 0.479 | 0.269 | 0.333 | -0.121 | 0.671 | -1.93 | -1.16 (inactive) | 0.198 | -0.667 | 0.588 (inactive) |
| O=C(O)[C@H]1C[C@H]2C(=O)N3CCC[C@H]3C(=O)N2[C@H]1c1cccc(OCCO)c1 | 1.67 | -0.156 | 0.601 | 0.792 | -0.8 | 1.96 | -0.652 (inactive) | -0.77 | -0.568 | 1.04 (inactive) |
| COCCOC(=O)N1C(=O)[C@@]2(c3cc(C#Cc4ccc(OC)cc4)ccc31)[C@H](C(=O)N1CCN(c3ncccn3)CC1)[C@H]1C(=O)O[C@H](c3ccccc3)[C@H](c3ccccc3)N1[C@@H]2c1ccccc1OCCO | -0.457 | 0.0076 | 0.149 | 0.325 | 0.204 | 0.57 | 2.03 (inactive) | -0.403 | -1.41 | -0.785 (inactive) |
| COc1ccccc1CN1C(=O)c2ccccc2[C@](Cc2ccccc2I)(C(=O)NC(C)C)[C@@H]1c1ccc(CO)cc1 | 0.312 | 0.771 | -0.185 | -1.38 | -2.99 | 1.63 | -0.0467 (inactive) | -0.507 | -1.82 | -0.306 (inactive) |
| C=CCOC(=O)[C@@H]1[C@H]2C(=O)O[C@H](c3ccccc3)[C@H](c3ccccc3)N2[C@H](c2ccc(OCCOC(=O)[C@H]3C[C@H]4C(=O)N[C@@H](CC(C)C)C(=O)N4[C@H]3c3ccc(O)cc3)cc2)[C@@]12C(=O)Nc1ccc(I)cc12 | 0.15 | 0.325 | 1.02 | 0.38 | 1.08 | -0.227 | 3.06 (inactive) | -0.952 | -0.838 | -0.0756 (inactive) |
| COc1ccc(CCNC(=O)[C@@]2(Sc3ccc(C)cc3)CC(=O)N(Cc3cc(C(F)(F)F)cc(C(F)(F)F)c3)[C@@H]2c2ccc(CO)cc2I)cc1 | 0.154 | -0.208 | 0.0649 | -1.46 | -1.96 | -1.08 | -0.208 (inactive) | -0.165 | -2.1 | 0.469 (inactive) |
| O=C1O[C@H](c2ccccc2)[C@H](c2ccccc2)N2[C@H]1[C@@H](C(=O)O)[C@]1(C(=O)Nc3ccccc31)[C@H]2c1ccc(O)cc1 | 0.29 | -0.268 | -0.733 | 0.0137 | 0.605 | -1.33 | -1.43 (inactive) | 0.73 | 0.0818 | 0.769 (inactive) |
| COCCCNC(=O)[C@]1(Cc2ccccc2CN=[N+]=[N-])N=C(c2ccc(OCCCO)cc2)O[C@@H]1c1ccccc1 | -1.36 | 0.503 | -0.79 | -2.62 | -4.24 | -0.194 | 0.48 (inactive) | -1.15 | -1.11 | 0.28 (inactive) |
| CON(C)C(=O)C=C1C[C@@H](c2cccc(Cl)c2)O[C@@H](c2cccc(Cl)c2)O1 | -1.5 | 0.559 | -2.18 | -2.44 | -4.18 | 3.67 | 0.748 (inactive) | -1.09 | -1.16 | 2.23 (inactive) |
| C=CCC(OC(C)=O)[C@@H]1[C@@H](N(Cc2cc3ccccc3o2)C(=O)Cc2ccc(F)cc2)c2cc(OCCCO)ccc2N1C(=O)c1ccc2ccccc2n1 (stereo not given in full) | -0.153 | 1.2 | 1.09 | 0.466 | -0.553 | 1.72 | -0.528 (inactive) | -0.131 | 0.288 | 0.642 (inactive) |
| CC1CC/C=C\[C@H]2OC34C=CCN(CCN5CCOCC5)C(=O)[C@H]3N(CCO)C(=O)[C@@H]4C2C(=O)O1 (stereo not given in full) | -0.507 | 1.44 | -0.186 | 0.237 | 0.143 | -0.382 | -0.533 (inactive) | 0.673 | 0.671 | -0.451 (inactive) |
